# In PubChem BioAssay AID2751 (The Scripps Research Institute Molecular Screening Center, 2010):
# Screen size: about 320,000 compounds; about 2,200 (0.69%) were called active. Shown is part of a subset that was picked to be rich in actives. A number with no mark means an inactive call. Cut-off read from the data, not from the text of the source: active = inhibition above about 43%; inactive = the rest.
# Target: Prolyl endopeptidase-like (Homo sapiens) (UniProt Q4J6C6)
# Experiment: human PREPL activity-probe blockers – biochemical, fluorescence polarization, primary screen (AID 2751);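 note: 0% = enzyme with DMSO and 100% = wells lacking enzyme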
# Conditions: recombinant PREPL, fluorescence polarization activity-based probe; at 5.96 µM; stronger effect = higher value
# Prolyl endopeptidase-like (Homo sapiens), sequence (Q4J6C6 whole entry, looked up): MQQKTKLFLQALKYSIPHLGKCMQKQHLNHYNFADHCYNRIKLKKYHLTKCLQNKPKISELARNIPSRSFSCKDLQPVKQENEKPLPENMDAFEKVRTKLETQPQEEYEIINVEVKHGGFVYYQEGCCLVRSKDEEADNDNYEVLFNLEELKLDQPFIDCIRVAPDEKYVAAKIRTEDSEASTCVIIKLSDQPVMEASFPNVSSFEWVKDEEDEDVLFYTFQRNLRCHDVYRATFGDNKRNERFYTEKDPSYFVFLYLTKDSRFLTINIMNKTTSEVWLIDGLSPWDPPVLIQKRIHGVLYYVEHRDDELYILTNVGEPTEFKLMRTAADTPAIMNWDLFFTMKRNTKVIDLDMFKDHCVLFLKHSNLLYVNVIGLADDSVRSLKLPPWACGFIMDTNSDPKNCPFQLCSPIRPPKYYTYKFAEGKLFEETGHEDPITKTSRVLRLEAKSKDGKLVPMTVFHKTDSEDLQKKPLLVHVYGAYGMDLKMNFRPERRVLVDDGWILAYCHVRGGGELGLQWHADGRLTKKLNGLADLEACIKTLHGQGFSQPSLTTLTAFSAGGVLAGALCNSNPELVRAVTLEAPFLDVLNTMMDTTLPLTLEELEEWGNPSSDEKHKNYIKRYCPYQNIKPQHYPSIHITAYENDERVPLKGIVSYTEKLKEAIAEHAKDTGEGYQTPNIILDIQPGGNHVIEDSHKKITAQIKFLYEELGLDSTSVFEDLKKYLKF
row,Structure (SMILES),inhibition
1,Cc1ccc(Cl)c(OCC(=O)N(C)CC(=O)Nc2ccc(N3CCOCC3)cc2)c1,-6.09%
2,Cc1ncn(C23CC4CC(CC(O)(C4)C2)C3)n1,3.85%
3,C=Cn1cc[n+](CC(=O)c2ccc(OC)c(OC)c2)c1,19.9%
4,Cc1ccsc1/C=C1\SC(N2CCOCC2)=NC1=O,5.64%
5,COc1ccc(/C=N/N=C/c2c[nH]c(=O)c(C#N)c2Nc2ccccc2)cc1,5.21%
6,O=C(CN1CCOCC1)Nc1c2c(nc3c1CCC3)CCC2,-8.04%
7,Cc1ccc(N2CCN(C3=NC(=O)/C(=C\c4cccs4)S3)CC2)cc1,53% (active)
8,COc1cccc(NC(=O)c2nn(C34CC5CC(CC(C5)C3)C4)cc2[N+](=O)[O-])c1,1.65%
9,O=C1c2ccccc2C(=O)c2c1cccc2N1CCN(C/C=C/c2ccccc2)CC1,87.2% (active)
10,CCC(=O)N1c2ccc(S(=O)(=O)NCc3ccco3)cc2CC1C (stereo unspecified),-3.18%
11,C#CCOCCOCCOCCNc1nc(N2CCN(C(=O)CCCCCCCCCCNC(=O)[C@H]([C@@H](C)CC)n3cc(CCCCN=C(N)N)nn3)CC2)nc(N2CCN(C(=O)CCCCCCCCCCNC(=O)[C@H](CO)n3cc(CCCSC)nn3)CC2)n1,29.9%
12,CCN(CC)c1ccc2cc(C(N)=O)/c(=N\NC(=O)c3ccncc3)oc2c1,48.4% (active)
13,O=C(Nc1ccc2c(c1)OCCO2)C1CCCC1,0.16%
14,CC(=O)Nc1ccc(NC(=O)C(C)OC(=O)C2CC(=O)N(CCc3ccccc3)C2)cc1 (stereo unspecified),12.3%
15,CN(C(=O)CC1C(=O)NCCN1Cc1ccc2ccccc2c1)C1CCOCC1 (stereo unspecified),15.8%
16,CCN1/C(=C\c2ccc3ccccc3[n+]2CC)Sc2cc(C)ccc21,52.8% (active)
17,Cn1c(CCN2CCCCCC2)nc2cc(NC(=O)Nc3ccccc3)ccc21,53% (active)
18,CC(C)(C)C(=O)N1CCC[C@@]1(CO)C(=O)O,6.21%
19,C=C(C)CNC(=S)N/N=C/c1ccccc1OCC(=O)O,-3.72%
20,CC(C)c1ccc(S(=O)(=O)N2CCN(C(C)C(=O)NC3CCCC3)CC2)cc1 (stereo unspecified),5.61%
21,CN(CCc1ccccn1)C1CCCN(S(=O)(=O)c2ccccc2Cl)C1 (stereo unspecified),-0.19%
22,O=S(=O)(O)CCN1CCOCC1,25.7%
23,C=CCN1C(=O)C(Cc2ccc(OCC)cc2)SC1=Nc1ccc(C(=O)O)cc1 (stereo unspecified),-7.27%
24,CCC(=C/c1sc2ccc3ccccc3c2[n+]1C)/C=C1\Sc2ccc3ccccc3c2N1C,90.7% (active)

row,Structure (SMILES),inhibition
1,O=C(NCC(=O)N1CCN(c2ccccc2F)CC1)c1cccs1,3.72%
2,O=C(c1cc(C(=O)N2CCN(c3ccc(F)cc3)CC2)cc([N+](=O)[O-])c1)N1CCN(c2ccc(F)cc2)CC1,43.4% (active)
3,Cc1ccc(OCC(=O)Nc2ccc(N3CCN(C(=O)c4ccco4)CC3)cc2)c(C)c1,55% (active)
4,O=C(C1CCCN1S(=O)(=O)c1ccc(Br)cc1)N1CCOCC1 (stereo unspecified),12.8%
5,CCNC(=O)N(CC)C[C@H]1N[C@@](CC)(C(=O)OC)[C@H]2C(=O)N(Cc3ccccc3)C(=O)[C@@H]12,2.12%
6,Cc1cccc2nc(CNc3ccc(F)cc3)cn12,-2.47%
7,Cc1cc(C(=O)NCCc2ccc(Cl)cc2)c(C)o1,6.11%
8,OC(COc1ccc(F)cc1Cl)CN1CCc2ccccc2C1 (stereo unspecified),3.81%
9,CC(=O)c1cc(NC(=O)c2ccccc2)c(=O)oc1/C=C/N(C)C,0.73%
10,CC(Sc1nc2c([nH]c3ccccc32)c(=O)n1C)c1ccccc1 (stereo unspecified),-0.13%
11,CC1=CC(C)(C)NC(=S)N1c1ccccc1,0.44%
12,CCOc1ccc2nc(N3CCCN(C(=O)Nc4ccccc4C)CC3)c(C#N)cc2c1,43.6% (active)
13,CCC(=O)Nc1cc(C(F)(F)F)ccc1N1CCCC1,8.09%
14,O=C1N=C(N2CCc3ccccc3C2)S/C1=C\c1ccc(O)cc1,47.4% (active)
15,CC(C)CN(C(=O)CN1CCN(S(=O)(=O)c2ccccc2)CC1)c1c(N)n(CC(C)C)c(=O)[nH]c1=O,9.18%
16,CCOc1ccccc1C1CC(c2ccc(Cl)cc2)Nc2nc(N)nn21 (stereo unspecified),24.3%
17,Oc1ccccc1-c1cc(-c2ccc(Cl)cc2)n[nH]1,-35.8%
18,Cc1ccc(C23CC4CC(CC(C(=O)NCC(=O)O)(C4)C2)C3)cc1,5.03%
19,Cc1ccc(CN(CC(=O)NCC2CCCO2)S(=O)(=O)c2ccc(C)cc2)cc1 (stereo unspecified),-1.14%
20,CCN1C(=O)c2cccc3c(S(=O)(=O)Nc4ccccc4O)ccc1c23,4.31%
21,Cc1nc([N+](=O)[O-])nn1C12CC3CC(CC(Br)(C3)C1)C2,45.5% (active)
22,O=C1N[C@@H](c2ccccc2)COC(=O)[C@H](Cc2ccc(F)cc2)C/C=C\C[C@@H]1CC(=O)N(CCO)Cc1ccccc1,36%
23,O=C(c1cccc(F)c1)N1CCN(c2ccc([N+](=O)[O-])c(N3CCCCC3)c2)CC1,16.6%
24,COc1ccc(/C=C(\NC(=O)c2ccc(OCC(C)C)cc2)C(=O)OCc2ccco2)cc1,-0.54%

row,Structure (SMILES),inhibition
1,O=C(OCC1OC(Oc2ccc(O)cc2)C(O)C(O)C1O)c1ccccc1 (stereo unspecified),9.62%
2,O=C1N[C@H](Cc2c[nH]c3ccccc23)COC(=O)[C@H](Cc2ccc(F)cc2)C/C=C\C[C@H]1CC(=O)N(CCO)Cc1ccccc1,45.9% (active)
3,Nc1ccc(-c2nnc(-c3ccccc3)o2)cc1,2.86%
4,COC(=O)C1=CN(c2ccc(F)c(F)c2)C=C(C(=O)OC)C1c1ccc([N+](=O)[O-])cc1,-1.25%
5,CCOc1ccccc1C1CC(c2ccccc2)Nc2nc(N)nn21 (stereo unspecified),5.16%
6,CC(C)Oc1ccc(Oc2ccc(C(F)(F)F)cn2)cc1,14.7%
7,O=C(Nc1c2c(nn1-c1ccccc1)CS(=O)(=O)C2)C1CCCC1,11.5%
8,CC1CCN(C2=NC(=O)/C(=C/c3ccc(O)cc3)S2)CC1,12.1%
9,CCCC(CCC(=O)OC)(C(=O)OCC)c1csc(N)n1 (stereo unspecified),2.3%
10,COc1ccc(Cl)cc1NC(=O)CN1CCN(C(=O)N2CCOCC2)CC1,-6.54%
11,CC(CC(=O)N1CCN(c2ccccc2)CC1)c1ccccc1 (stereo unspecified),-0.94%
12,C#CCOCCOCCOCCNc1nc(N2CCN(C(=O)CCCCCCCCCCNC(=O)[C@H](CCCCN)n3cc(C)nn3)CC2)nc(N2CCN(C(=O)CCCCCCCCCCNC(=O)[C@H](CO)n3cc(CCCSC)nn3)CC2)n1,35.2%
13,O=C(Nc1ccc(F)cc1)N1CCN(c2ccc(F)cc2)CC1,15.1%
14,Cc1ccc(S(=O)(=O)c2nc(-c3cccs3)oc2NCc2cccnc2)cc1,8.75%
15,COc1ccc(CCNC(=O)CN(c2ccccc2)S(C)(=O)=O)cc1,11.1%
16,CN1C(=O)c2cccc3c(N)ccc(c23)C1=O,14.4%
17,CCCc1cc(=S)n2c([nH]c3ccccc32)c1C#N,16%
18,O=C(C1CCCN(S(=O)(=O)c2ccc([N+](=O)[O-])cc2)C1)N1CCCCC1 (stereo unspecified),3.89%
19,O=C(CNC(=O)c1ccc(F)cc1)c1ccccc1,-2.4%
20,CC1CCC2(CC1)NC(=O)N(CC(=O)c1ccc3c(c1)OCO3)C2=O (stereo unspecified),11.2%
21,CS(=O)(=O)N(CC(=O)N1CCOCC1)c1cccc(Cl)c1Cl,1.45%
22,CCC/C(C)=N\Nc1nc2c(c(=O)n(C)c(=O)n2C)n1C,11.5%
23,CCc1nc(NCCO)c(C#N)c2c1CCCC2,7.84%
24,O=C(N/N=C/c1cccnc1)c1cc2ccccc2cc1O,63.4% (active)

row,Structure (SMILES),inhibition
1,Cc1ccc(C)c(NC(=O)C2Cc3ccccc3CN2C(=O)OCc2ccccc2)c1 (stereo unspecified),-31.7%
2,O=C(NN=Cc1ccc(N2CCOCC2)cc1)c1cc2ccccc2cc1O,19.7%
3,CC(Oc1ccc(F)cc1)C(=O)Nc1ccccc1C(=O)NC1CC1 (stereo unspecified),-10.5%
4,Cc1ccc(NS(=O)(=O)c2ccc(N/N=C/c3ccccc3OCC(=O)O)c([N+](=O)[O-])c2)c(C)c1,49.9% (active)
5,CCN1C(=O)c2cccc3c(N)ccc1c23,45.6% (active)
6,CNCC[C@H](Oc1ccc(C(F)(F)F)cc1)c1ccccc1,59% (active)
7,NC(=O)c1cc2ccccc2o/c1=N/NC(=O)c1cccc(F)c1,11.6%
8,CCCC(C(=O)NCc1ccco1)N(C(=O)CNS(=O)(=O)c1ccccc1)C1CCCC1 (stereo unspecified),-3.85%
9,CCN1/C(=C/c2ccc3ccc(C)cc3[n+]2CC)Sc2ccccc21,53.4% (active)
10,COc1ccccc1C(=O)NCc1nnc(SC(C)C(=O)Nc2nccs2)n1C (stereo unspecified),-8.82%
11,COC(=O)[C@]1(CC(C)C)N[C@H](c2ccc(SC3CCCCC3)cc2)[C@@H]2C(=O)N(C)C(=O)[C@@H]21,2.32%
12,COc1cccc2cc(C(N)=O)/c(=N\NC(=O)c3ccccc3)oc12,-0.47%
13,Cc1nn(CC(=O)Nc2ccc3c(c2)nc(CN2CCCCC2)n3C)c(=O)c2ccccc12,1.33%
14,Cc1ccc(Cn2c(SCC(=O)N/N=C/c3ccccc3OCC(=O)O)nc3ccccc32)cc1,-29%
15,O=S(=O)(CCc1nc2ccccc2o1)c1ccc(Cl)cc1,-9.37%
16,CCN(C[C@H]1N[C@@](CC)(C(=O)OC)[C@H]2C(=O)N(Cc3ccccc3)C(=O)[C@@H]12)S(=O)(=O)c1ccccc1,16.9%
17,COc1ccc(C2NC(=O)C(=O)/C2=C(\O)c2ccc(Cl)cc2)cc1OC (stereo unspecified),2.96%
18,CN=C1SC(CC(=O)Nc2ccc(C(=O)O)cc2)C(=O)N1C (stereo unspecified),1.69%
19,Oc1ccc2ccccc2c1N=Nc1nccs1,50.7% (active)
20,Cc1ccc(C2CC(c3cccc(C)c3)n3nc(N)nc3N2)cc1 (stereo unspecified),54.5% (active)
21,COc1ccc2nc(N3CCCC(O)C3)c(C#N)cc2c1 (stereo unspecified),19.4%
22,CC[N+](C)(CC)CCC[n+]1c(-c2ccccc2)c2cc(N)ccc2c2ccc(N)cc21,65.2% (active)
23,COc1ccc(CNc2ncnc3ccccc23)cc1,-16.5%
24,Cc1cc(Nc2ccccc2)n(C(=O)c2ccc(N)cc2)n1,32.7%
